This passage reports growth results from PubChem BioAssay (NCI).

Values joined by “and” are separate entries in the source; they are usually repeats but may differ in a detail not shown here. Equal entries are not always repeated. Compounds without any hit were thinned out: in the full panel of roughly 83,000, 20% have a hit.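 A percent growth of 40 corresponds to 60% growth inhibition; 0 means no net growth; -100 means all cells died. Active threshold: below 10.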 Active and inactive are the calls of the source.

The subject of this experiment is MDA-MB-468 breast. Description: NCI-60 one-dose screen, 48 h (100 = growth as untreated, 0 = no growth, -100 = all killed). To be noted: 10 µM unless noted. As to the method: Growth inhibition of the MDA-MB-468 human Breast tumor cell line is measured as a screen for anti-cancer activity. Cells are grown in 96 well plates and exposed to the test compound for 48 hours. Compounds are tested at a single concentration, which is 10^-5 M for most compounds. The reported endpoint is percent growth (GI% or GIPRCNT), where numbers from 0 - 100% represent growth inhibition, and numbers from -100% - 0 represent cell death. For example, a value of 40 represents 60% growth inhibition. A value of 0 means no net growth occurred over the course of the experiment. A value of -40 indicates 40% of cells at the beginning of the experiment died by the end of the experiment. A value of -100 means all cells are dead at the end of the experiment.
NCI-60 Human Tumor Cell Lines Screen was performed using the standard one-dose NCI protocol, which is described in more detail at https://dtp.cancer.gov/discovery_development/nci-60/default.htm.
Compounds with GIPRCNT values below 10 were considered active. Activity score was based on GIPRCNT using the following formula: […]
Score is 0 for GIPRCNT values of 100 or above, 50 for GIPRCNT values of 0, and 100 for GIPRCNT values of -100.
Take `CN(C)c1ccc2nc3ccc(N)cc3[n+](-c3ccccc3)c2c1`: the growth was -28.6% (active) and 20.2% (inactive).
For the molecule `N[C@@H]1CCC[C@H]1NCCCCN1C(=O)c2cccc3cc([N+](=O)[O-])cc(c23)C1=O`, the growth was 31.9% (inactive).
`O=C(CNC(=O)c1cccc2ccccc12)Nc1ccccc1Cc1ccccc1`: the growth was 13.7% [5 µM] (inactive).
In the case of `COc1ccc2[nH]cc(/C=N/Nc3nc4ccccc4s3)c2c1` it was 40.6% (inactive); in that of `N#C/C(=C\c1ccc(-c2ccc(Cl)c(Cl)c2)o1)C(=O)Nc1ncc(Cc2ccc(Cl)cc2)s1`, 22.1% (inactive).
`CCCCCCCCCCCC1=NC(C)(C)CN1CC(C)O` (stereo not given): the growth was 10% (inactive).
Turning to `O=[N+]([O-])c1cccc2cc(S(=O)(=O)O)ccc12`, the growth was 112% (inactive).
On to `CCCCCCCCCCCCSC(=N)N`, for which the growth was -58.5% (active).
Take `Clc1ccc2c(NCCCN3CCOCC3)c3oc4ccc(Cl)cc4c3nc2c1`: the growth is 44.2% (inactive).
The value for `C=C1C(=O)O[C@H]2[C@H]1CC/C(COC(=O)c1cc3cc(OC)ccc3[nH]1)=C\CC[C@@]1(C)O[C@@H]21` was -76.3% (active); that for `c1ccc(CP(Cc2ccccc2)c2ccccc2)cc1` was 98.6% (inactive).
Consider `CCC(CC)NCC(C)(C)O`, for which the growth was 104% (inactive).
On to `COC(=O)[C@H](Cc1ccccc1)NC(=O)[C@@H](OC)[C@@H]1Cc2cc3cc(OC4CC(OC5CC(O)C(O)C(C)O5)C(O)C(C)O4)c(C)c(O)c3c(O)c2C(=O)[C@H]1OC1CC(OC2CC(OC3CC(C)(O)C(O)C(C)O3)C(O)C(C)O2)C(O)C(C)O1` (stereo not given in full), for which the growth was -36.7% (active).
Turning to `CCN(CC)CCN1CC(=O)Nc2cc(Cl)ccc21`, the growth is 98.7% (inactive).
In the case of `CCOC(=O)NNc1nncc2ccccc12`, the growth was 105% (inactive).
`C#CCOc1cccc(Nc2ncnc3ccc(NC(=O)C=C)cc23)c1`: the growth was -25.7% (active).
As to `COc1cc(CNC(=O)CCCC/C=C/C(C)C)ccc1OCc1nnc(Nc2ccc([N+](=O)[O-])cc2)o1`, the growth was 53.7% (inactive).
`CS(=O)(=O)c1ccc(/C(=N/N=C(N)N)c2ccc(Cl)cc2)cc1`: the growth was 68.5% (inactive).
In the case of `COc1ccc(/C=N/NC(=O)CSc2nc(-c3cnccn3)cc(-c3cccs3)c2C#N)cc1` it was 83.1% (inactive).
Turning to `CN1C(=O)C2(Nc3cc(Cl)ccc3S2)c2cc(Cl)ccc21` (stereo not given), the growth is 106% (inactive).
The value for `O=C1C=C(O)C(=O)C(CC2=C(O)C(=O)C=C(O)C2=O)=C1O` was 98.7% (inactive); that for `CCOC(=O)C1=C(C)NC(SCc2cc(=O)oc3ccc(F)cc23)=N[C@@H]1c1cccc2ccccc12` was 113% (inactive); that for `O=C(Cc1ccc([N+](=O)[O-])cc1)Oc1ccccc1` was 113% (inactive).
Consider `COC[C@H](C)n1c(C2CCOCC2)nc2cnc3cc(-c4c(C)noc4C)c(OC)cc3c21`, for which the growth was 54.5% (inactive).
The value for `Cc1cc(C)cc(Nc2cc(C)nc3nc(C(F)(F)F)nn23)c1` was 25.5% (inactive); that for `C/C(=N\N1CC(=O)NC1=O)c1ccc([N+](=O)[O-])o1` was 95.7% (inactive).
Turning to `COc1ccc(-c2nnc(SCC(=O)c3ccccc3)o2)cc1`, the growth is 91.5% (inactive).
Regarding `Oc1cccc2ccc(N/N=C/c3cc(CN4CCCCC4)c(O)c4ncccc34)nc12`, the growth is -26.3% (active).
On to `COc1ccc(Cc2cnc(NC(=O)c3cc(C)oc3C)s2)cc1`, for which the growth is 14.8% (inactive).
The value for `CN(C)c1ccc(Nc2c3ccccc3nc3cc(NC(=O)CCN4CCCC4)ccc23)cc1` was -74.9% (active).
As to `CC1(C)N=C(N)N=C(N)N1c1ccc(S(=O)(=O)Nc2nccs2)cc1`, the growth is 103% (inactive).
Regarding `Cc1ccc(-c2cc3nc(C(Cl)Cl)nc(-c4cccs4)n3n2)cc1`, the growth was 39.5% (inactive).
As for `O=C1OCC2=C1C(c1cccc(F)c1)c1cc3c(cc1N2CCO)OCO3` (stereo not given), the growth is 8.27% (active).
For `COc1ccc2c(c1)[n+](=O)c(/C=C/C(=O)c1cc(OC)c(OC)c(OC)c1)c(C)n2[O-]`, the growth was 24.9% (inactive).
With `CCCCNCCC(O)c1cc2ccc(C(F)(F)F)cc2c2cc(C(F)(F)F)ccc12` (stereo not given), the growth is -91% (active).
In the case of `O=C(Nc1ccc2c(c1)OCCO2)C(=O)c1c[nH]c2ccccc12`, the growth is -0.365% (active).
In the case of `C[C@]12C[C@H]1CC[C@]1(C)[C@@H]2CC[C@@]23C[C@H](CC[C@H]21)[C@@](O)(CO)C3`, the growth was 82.3% (inactive).
Consider `COc1cc(Cn2cc3c(c2)-c2oncc2CC3)cc(OC)c1OC`, for which the growth was -17.1% (active).
Consider `Cc1c(C)c(N2C(=O)C=CC2=O)c(C)c(C)c1N1C(=O)C=CC1=O`, for which the growth was 96.5% (inactive).
As to `CCOC(=O)c1c(-c2cc(OC)c(OC)c(OC)c2)csc1N`, the growth is 50% (inactive).
